Structures are written as SMILES. Inconclusive results are not listed. The source made the active and inactive calls. Unless noted, calls follow the shape of the dose curve; as a rule, active = well fitted curve in the direction sought with a large enough effect in the repeat runs; inconclusive = weak or mixed curves; inactive = no such curve, though single readings can be large; an effect the other way counts as inactive or inconclusive.

Test [1] is described as follows: qHTS assay for small molecule agonists of the p53 signaling pathway (AID 651631; calls by dose curve; also: nearly all actives have a fitted effect of over 15% in size). The method in brief: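 Read-out is beta-lactamase FRET fluorescence measured 2 h after substrate addition at room temperature, in HCT-116 cells with a p53 response element-driven reporter exposed to compounds for 16 h at 37 °C.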
Background: In qHTS, concentration-response curves come from the screen itself.

Test [2] in a line: qHTS assay for small molecules that induce genotoxicity in human embryonic kidney cells expressing luciferase-tagged ATAD5 - cell viability (AID 651634; calls by dose curve; also: nearly all actives have a fitted effect of over 25% in size; also: potency is read from the fitted curve at half-maximal effect). The method in brief: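 Live-cell protease activity (CellTiter-Fluor, fluorescence) indicates viability. HEK293T cells with luciferase-tagged ATAD5; 15.5 hr compound treatment at 37C.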
A short description of test [3]: qHTS assay for small molecule disruptors of the mitochondrial membrane potential - cell viability (AID 720634; calls by dose curve;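 also: human HepG2 liver cancer cells; series mostly up to about 83 µM; nearly all actives have a fitted effect of over 20% in size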). An outline of the steps:
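Human hepatoma HepG2 cells were treated for 1 hr with test chemicals, then given m-MPI dye and CellTiter-Glo. Cell viability reflects luminescence proportional to cellular ATP.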

A short description of test [4]: qHTS assay for small molecule disruptors of the mitochondrial membrane potential (AID 720635). Also: potency is read from the fitted curve at half-maximal effect. The method in brief:
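HepG2 cells exposed to compound 1 hr at 37C, then Mito-MPS dye 30 min. Ratio read of aggregate (540/590 nm) versus monomer (490/535 nm) fluorescence.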

Test [5] is described as follows: qHTS assay to test for compound auto fluorescence at 590 nm (red) in HepG2 cells (AID 720674). An outline of the steps:
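HepG2 cells, 2,000 per well in MEM with 10% FBS, attached overnight at 37 C, then got 23 nL compound or DMSO. After 1 hr at 37 C, 5% CO2, red fluorescence was read at 540/590 nm against Rose Bengal sodium as reference.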

The nature of test [6]: qHTS assay to test for compound auto fluorescence at 535 nm (green) in HepG2 cells (AID 720675).
The nature of test [7]: qHTS assay to test for compound auto fluorescence at 460 nm (blue) in HEK293 cells (AID 720678). An outline of the steps:
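Measured: blue fluorescence (Ex 405/Em 460 nm) of compound-treated HEK293 cells, incubated overnight at 37C with 5% CO2 and scaled to triamterene equivalents.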

The nature of test [8]: qHTS assay for small molecule agonists of the p53 signaling pathway - cell viability (AID 651633; calls by dose curve; also: nearly all actives have a fitted effect of over 30% in size; also: potency is read from the fitted curve at half-maximal effect). An outline of the steps: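 p53RE-bla cells were treated with compound for 16 hours at 37 C. Cytotoxicity was then measured as CellTiter-Glo luminescence after 30 min at room temperature.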
The nature of test [9]: qHTS assay to test for compound auto fluorescence at 590 nm (red) in HEK293 cells (AID 720679). The method in brief:
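Using HEK293 cells at 2,000 per well, the screen added 23 nL of each compound after cell attachment and incubated overnight (37C, 5% CO2). The plate reader then captured red-label fluorescence, Ex/Em 540/590nm.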

Test [10] in a line: qHTS assay for small molecules that induce genotoxicity in human embryonic kidney cells expressing luciferase-tagged ATAD5 (AID 651632). Also: nearly all actives have a fitted effect of over 15% in size. Also: potency is read from the fitted curve at half-maximal effect. The method in brief:
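Genotoxicity read-out via ATAD5-luciferase: HEK293T cells, 16 hr compound incubation at 37C, Amplite detection.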

Take `CC(=O)Oc1c(C)cc(OCC(O)CNC(C)C)c(C)c1C` (stereo unspecified): the Potency result in test [1], in test [2], in [3], in [4], in test [5] and in [6] was “inactive” throughout. Also, the Potency result in [7] is “inactive”.
In the case of `O=C(Nc1ccc(O)cc1)c1ccccc1O`, the Potency entry in test [1], in [8], in [2], in test [5], in test [6] and in test [7] was “inactive” throughout. For the same compound, the Potency result in test [9] was “inactive”.
On to `COC(=O)CCC[N+](C)(C)C`, for which the Potency entry in test [10], in test [8], in test [2], in test [3], in test [4] and in test [5] was “inactive” in each case. Moreover, the Potency entry in test [6], in test [7] and in test [9] was “inactive” in each case.
Take `COc1ccc(CC2c3cc(OC)c(OC)cc3CC[N+]2(C)CCC(=O)OCCCCCOC(=O)CC[N+]2(C)CCc3cc(OC)c(OC)cc3C2Cc2ccc(OC)c(OC)c2)cc1OC` (stereo unspecified): the Potency result in [10], in test [8], in test [2], in test [3], in test [4] and in test [5] was “inactive” in each case. The Potency result in test [6], in [7] and in test [9] was “inactive” in each case.
Take `CC1CCC(NC(=O)N(CCCl)N=O)CC1` (stereo unspecified): the Potency entry in test [1], in test [8], in test [2], in test [3], in [5] and in test [6] was “inactive” each time. Further, the Potency result in test [7] and in [9] was “inactive” each time.
Regarding `CC(=O)O[C@H]1C(=O)[C@@]2(C)[C@H]([C@H](OC(=O)c3ccccc3)[C@]3(O)C[C@H](OC(=O)[C@H](O)[C@@H](NC(=O)c4ccccc4)c4ccccc4)C(C)=C1C3(C)C)[C@]1(OC(C)=O)CO[C@@H]1C[C@@H]2O`, the Potency result in [10], in test [8], in test [3], in test [5], in test [6] and in test [7] was “inactive” throughout. For the same compound, in test [9], the Potency entry is “inactive”. The Potency in [2] was 18.8 nM (active); in test [4], 944 nM (active).
Regarding `CC(=O)OCC(=O)[C@@]1(O)[C@H](C)C[C@H]2[C@@H]3C[C@H](F)C4=CC(=O)C=C[C@]4(C)[C@H]3[C@@H](O)C[C@@]21C`, the Potency result in test [10], in test [8], in test [2], in [3], in test [4] and in test [5] was “inactive” throughout. The Potency entry in test [6], in test [7] and in test [9] was “inactive” throughout.
On to `CCCCC[C@H](O)/C=C/[C@@H]1[C@H]2C/C(=C/CCCC(=O)O)O[C@H]2C[C@H]1O`, for which the Potency entry in test [10], in test [8], in [2], in [3], in test [4] and in [5] was “inactive” throughout. The Potency result in [6], in test [7] and in test [9] was “inactive” each time.
In the case of `CCN(CC)c1ccc(C(=C2C=CC(=[N+](CC)CC)C=C2)c2ccccc2)cc1`, the Potency in [10] is 2370 nM (active); in [8], 1680 nM (active); in test [2], 7500 nM (active); in test [4], 266 nM (active). In addition, the Potency entry in test [3], in [5], in test [6], in test [7] and in [9] was “inactive” throughout.
With `CC1(C)S[C@@H]2[C@H](NC(=O)[C@H](N)c3ccccc3)C(=O)N2[C@H]1C(=O)OCOC(=O)[C@@H]1N2C(=O)C[C@H]2S(=O)(=O)C1(C)C`, the Potency entry in test [10], in test [8], in test [2], in [3], in test [4] and in [5] was “inactive” each time. The Potency entry in [6] and in [7] was “inactive” each time.
Turning to `CC(=O)c1ccc2c(c1)N(CCCN1CCN(CCO)CC1)c1ccccc1S2`, the Potency result in test [1], in test [8], in test [3], in test [5], in test [6] and in test [7] was “inactive” each time. The Potency result in test [9] was “inactive”.
For `O=C(O)C1=C(CSc2nnnn2CS(=O)(=O)O)CS[C@@H]2[C@H](NC(=O)[C@H](O)c3ccccc3)C(=O)N12`, the Potency entry in test [10], in test [8], in test [2], in test [3], in test [4] and in [5] was “inactive” throughout. The Potency entry in test [6], in [7] and in test [9] was “inactive” throughout.
With `CN[C@@H]1[C@H](O[C@H]2[C@H](O[C@H]3[C@H](O)[C@@H](O)[C@H](N=C(N)N)[C@@H](O)[C@@H]3N=C(N)N)O[C@@H](C)[C@]2(O)C=O)O[C@@H](CO)[C@H](O)[C@H]1O`, the Potency result in [10], in test [8], in test [2], in [3], in [4] and in test [5] was “inactive” in each case. Moreover, the Potency result in [6], in [7] and in test [9] was “inactive” each time.
Regarding `O=C(OC[C@H]1O[C@](O)(COC(=O)c2cccnc2)[C@@H](OC(=O)c2cccnc2)[C@@H]1OC(=O)c1cccnc1)c1cccnc1`, the Potency entry in test [10], in test [8], in test [2], in test [3], in [4] and in test [5] was “inactive” throughout. Moreover, the Potency result in test [6], in test [7] and in [9] was “inactive” each time.
With `CCCCCCCCCCCCOCCCN`, the Potency entry in [1], in test [8], in test [2], in test [4], in test [5] and in [6] was “inactive” each time. In addition, the Potency result in test [7] and in test [9] was “inactive” each time.
Consider `CCNC(=O)[C@@H]1CCCN1C(=O)[C@H](CCCN=C(N)N)NC(=O)[C@H](CC(C)C)NC(=O)[C@@H](CC(C)C)NC(=O)[C@H](Cc1ccc(O)cc1)NC(=O)[C@H](CO)NC(=O)[C@H](Cc1c[nH]c2ccccc12)NC(=O)[C@H](Cc1cnc[nH]1)NC(=O)[C@@H]1CCC(=O)N1`, for which the Potency result in test [1], in [8], in test [3], in test [4], in [5] and in [6] was “inactive” in each case. The Potency result in test [7] and in test [9] was “inactive” in each case.
For the compound `CCOC(=O)c1c[nH]c2cc(OCC(C)C)c(OCC(C)C)cc2c1=O`, the Potency entry in test [10], in [8], in test [2], in test [3], in test [4] and in test [5] was “inactive” each time. For the same compound, the Potency entry in test [6], in test [7] and in test [9] was “inactive” each time.
As to `O=C(O)[C@@H](O)[C@H](O)[C@H](O)[C@@H](O)C(=O)O` (tested in a mixture with another compound), the Potency entry in [10], in test [8], in [2], in [3], in test [4] and in [5] was “inactive” in each case. The Potency entry in test [6], in test [7] and in [9] was “inactive” each time.
For `CC(CCc1ccc(O)cc1)NCC(O)c1ccc(O)cc1` (stereo unspecified), the Potency entry in [10], in test [8], in [2], in [3], in test [4] and in test [5] was “inactive” throughout. The Potency result in test [6], in test [7] and in [9] was “inactive” in each case.

Source of the values: PubChem BioAssay (Tox21).
